Only some compounds are listed: those with a hit (about 1.3% of all), similar ones and a draw of the others.
ZTA DNA inh – counter-screen for EBNA-1 inhibitors: inhibitors of Epstein-Barr virus ZTA | P03206 | actives 0.15% (n = 320,000) | inhibition, % at 11 µM | ZTA-DNA binding, fluorescence polarization; in the data active means inhibition above about 33%
Target sequence (P03206 whole entry, looked up): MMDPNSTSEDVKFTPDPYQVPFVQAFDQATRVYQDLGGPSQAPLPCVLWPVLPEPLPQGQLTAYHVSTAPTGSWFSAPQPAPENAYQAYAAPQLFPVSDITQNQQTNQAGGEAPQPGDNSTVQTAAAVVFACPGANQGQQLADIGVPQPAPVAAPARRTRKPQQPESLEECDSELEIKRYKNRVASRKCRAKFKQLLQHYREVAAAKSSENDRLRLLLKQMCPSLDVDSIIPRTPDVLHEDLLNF
EBNA-1 inhibitor – blocks EBNA-1 binding to DNA | EBNA-1 DNA binding, fluorescence polarization | inhibition, % at 14.8 µM | actives 0.34% (n = 300,000); in the data active means inhibition above about 28%
LYPLA1 counter – LYPLA1 (human) inhibition in PME1 counter-screen | inhibition, % at 5.9 µM | recombinant LYPLA1, FP-Rh probe fluorescence polarization | actives 0.16% (n = 320,000) | O75608;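 active means inhibition above the mean of all tested compounds plus 3 SD, set per campaign, cut at about 14% in these data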;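 further: inhibitors block serine hydrolase probe labeling of LYPLA1 so polarization falls; 0% = enzyme with DMSO and 100% = wells lacking LYPLA1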
PREPL inhibitor – human PREPL enzyme inhibition | actives 0.68% (n = 320,000) | Q4J6C6 | recombinant PREPL, fluorescence polarization activity-based probe | inhibition, % at 5.96 µM; in the data active means inhibition above about 43%;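 further: 0% = enzyme with DMSO and 100% = wells lacking enzyme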
LYPLA2 counter – blocks human lysophospholipase 2, a PME1 counter-screen; inhibition, % at 5.9 µM; actives 0.38% (n = 320,000); recombinant LYPLA2, FP-Rh probe fluorescence polarization; O95372;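 active means inhibition above the screen-wide mean plus 3 SD, limit set per campaign, cut at about 26% in these data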;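 further: 0% = LYPLA2 with DMSO and 100% = wells lacking LYPLA2 enzyme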
Target sequence (O95372 whole entry, looked up): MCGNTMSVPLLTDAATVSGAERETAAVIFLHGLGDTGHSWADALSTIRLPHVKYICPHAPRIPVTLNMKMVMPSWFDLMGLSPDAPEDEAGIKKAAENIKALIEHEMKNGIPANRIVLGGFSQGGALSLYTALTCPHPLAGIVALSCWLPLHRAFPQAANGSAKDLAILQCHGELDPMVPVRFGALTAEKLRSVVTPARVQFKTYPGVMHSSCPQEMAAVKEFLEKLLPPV
LYPLA2 confirm – counter-screen for PME1 inhibitors: confirmation of human LYPLA2 inhibitors. inhibition, % at 5.9 µM. actives 72% (n = 1,100). shares compounds with LYPLA2 counter. recombinant LYPLA2, FP-Rh probe fluorescence polarization;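 active means mean inhibition across replicates above the hit cutoff set in the primary screen, cut at about 26% in these data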;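 further: blocked labeling of the enzyme by serine hydrolase FP-Rh probe lowers polarization; 0% = enzyme with DMSO and 100% = wells lacking LYPLA2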
* = called active by the depositor.

Screening COc1cc(C(=O)NC(=S)Nc2ccc(Cc3ccncc3)cc2)cc(OC)c1OC returned ZTA DNA inh 2.3, EBNA-1 inhibitor -7.2, LYPLA1 counter -0.5, PREPL inhibitor -18.3, LYPLA2 counter 25.8* and LYPLA2 confirm 16.6.
For Cc1nc([N+](=O)[O-])c(Br)n1CC(=O)c1ccc2ccccc2c1 the results were ZTA DNA inh 15.9, EBNA-1 inhibitor -15.3, LYPLA1 counter 0.6, PREPL inhibitor 11.8, LYPLA2 counter 31.3* and LYPLA2 confirm 30.1*.
`Cc1onc(-c2ccccc2)c1C(=O)OCc1nnc(-c2ccccc2)o1` gave ZTA DNA inh 7.6, EBNA-1 inhibitor -7.3, LYPLA1 counter 0.1, PREPL inhibitor -8.1 and LYPLA2 counter 4.3.
For CC1=NN(c2ccccc2)C(=O)/C1=C\c1ccc(Oc2ccc([N+](=O)[O-])cc2[N+](=O)[O-])cc1 the results were ZTA DNA inh 30.3, EBNA-1 inhibitor 6.0, LYPLA1 counter 12.0, PREPL inhibitor 10.9, LYPLA2 counter 40.7* and LYPLA2 confirm 30.9*.
Screening Nc1nnc(SCC(=O)c2ccc([N+](=O)[O-])cc2)s1 returned ZTA DNA inh 7.7, EBNA-1 inhibitor -3.9, LYPLA1 counter -2.2, PREPL inhibitor 12.8, LYPLA2 counter 29.2* and LYPLA2 confirm 13.7.
For CCCOc1ccc(C(=O)NNC(=S)NC(=O)c2ccccc2[N+](=O)[O-])cc1 the results were ZTA DNA inh -6.4, EBNA-1 inhibitor -0.6, LYPLA1 counter -1.1, PREPL inhibitor 13.2, LYPLA2 counter 26.9* and LYPLA2 confirm 29.0*.
For CSc1ccc(CN(C)CC(=O)NCCc2ccccc2)cc1 the results were ZTA DNA inh -7.6, EBNA-1 inhibitor -7.0, LYPLA1 counter 1.5, PREPL inhibitor -4.6 and LYPLA2 counter -1.4.
Screening O=C(OCC(=O)N1CCc2ccccc21)c1ccccc1[N+](=O)[O-] returned ZTA DNA inh -11.2, LYPLA1 counter -3.0, PREPL inhibitor 4.3, LYPLA2 counter 48.8* and LYPLA2 confirm 55.9*.
Screening COCc1[nH]nc2c1C(c1ccc(OC)cc1)C(C#N)=C(N)O2 (stereo not drawn) returned ZTA DNA inh -6.3, EBNA-1 inhibitor -2.5, LYPLA1 counter -3.8, PREPL inhibitor 17.6 and LYPLA2 counter -8.0.
For CCOC(=O)c1sc(/N=C/N(C)C)nc1C the results were ZTA DNA inh -3.4, EBNA-1 inhibitor -5.1, LYPLA1 counter 4.5, PREPL inhibitor -1.9, LYPLA2 counter 31.6* and LYPLA2 confirm 2.0.
Cc1ccc(NC2CCCN(C(=O)c3cn(C)c4ccccc34)C2)cc1C (stereo not drawn) was read as ZTA DNA inh -3.6, EBNA-1 inhibitor -4.5, LYPLA1 counter 0.4, PREPL inhibitor 23.2 and LYPLA2 counter 0.7.
Screening COc1ccc(Oc2ccc(N/C=C3\CCCC3=O)cc2)cc1 returned ZTA DNA inh -4.8, EBNA-1 inhibitor 2.7, LYPLA1 counter 6.6, PREPL inhibitor 6.3, LYPLA2 counter 38.5* and LYPLA2 confirm 37.0*.
Cn1cc(C(=O)NCCN2CCN(c3cccc(Cl)c3)CC2)c2c3ccccc3n(C)c2c1=O was read as ZTA DNA inh 0.9, EBNA-1 inhibitor 3.1, LYPLA1 counter 6.7, PREPL inhibitor 45.9*, LYPLA2 counter 25.9* and LYPLA2 confirm 35.1*.
Screening Cc1ccc(C)c(N2C(=O)c3ccc(C(=O)OCC(=O)c4c(N)n(C)c(=O)n(C)c4=O)cc3C2=O)c1 returned ZTA DNA inh -6.7, EBNA-1 inhibitor -12.9, LYPLA1 counter -1.3, PREPL inhibitor 4.1, LYPLA2 counter 26.3* and LYPLA2 confirm 44.1*.
`CCOC(=O)N1CCN(C(=O)C2CC(=O)N(Cc3ccc(OC)cc3)C2)CC1` (stereo not drawn) gave ZTA DNA inh -3.1, EBNA-1 inhibitor 0.9, LYPLA1 counter 3.0, PREPL inhibitor 13.4 and LYPLA2 counter 8.0.
`O=C(CCCN1C(=O)c2cccc3cccc(c23)C1=O)N1CCN(c2ccccc2)CC1` gave ZTA DNA inh -5.3, EBNA-1 inhibitor -19.0, LYPLA1 counter 5.8, PREPL inhibitor -138.0, LYPLA2 counter 36.7* and LYPLA2 confirm 40.1*.
COc1cccc(NC(=O)CN2C(=O)CSc3ccc(S(=O)(=O)N4CCOCC4)cc32)c1 was read as ZTA DNA inh -9.3, EBNA-1 inhibitor 2.7, LYPLA1 counter 0.4, PREPL inhibitor 7.3, LYPLA2 counter 49.2* and LYPLA2 confirm 45.3*.
Screening CC(/C=N/NC(=O)Cn1nnc(N)n1)=C\c1ccc(C(C)C)cc1 returned ZTA DNA inh 14.6, EBNA-1 inhibitor -8.7, LYPLA1 counter -5.0, PREPL inhibitor 7.8, LYPLA2 counter 62.0* and LYPLA2 confirm 69.7*.
Screening CC(=O)N1CCC(O)(c2ccc3c(c2)OCO3)CC1 returned ZTA DNA inh -4.6, EBNA-1 inhibitor 1.4, LYPLA1 counter -2.4, PREPL inhibitor -2.9 and LYPLA2 counter -8.9.
`Cc1nn(C)c(C)c1CN(C)C(=O)c1cc2n(n1)C(C(F)(F)F)CC(c1cccs1)N2` (stereo not drawn) gave ZTA DNA inh 3.4, EBNA-1 inhibitor 19.4, LYPLA1 counter -0.8, PREPL inhibitor 24.0, LYPLA2 counter 26.1* and LYPLA2 confirm 10.2.
Screening COc1ccc(CCn2c(C)cc(C(=O)COC(=O)c3cnccn3)c2C)cc1 returned ZTA DNA inh 8.8, EBNA-1 inhibitor 9.3, LYPLA1 counter 1.7, PREPL inhibitor -10.7, LYPLA2 counter 42.8* and LYPLA2 confirm 40.6*.
`COCCn1c(=O)[nH]c2cc(C(=O)NCCN3CCN(c4cccc(Cl)c4)CC3)ccc2c1=O` gave ZTA DNA inh -28.7, EBNA-1 inhibitor -7.7, LYPLA1 counter 5.5, PREPL inhibitor -13.5, LYPLA2 counter 44.6* and LYPLA2 confirm 35.6*.
`COc1ccc(OCCOc2ccc(S(=O)(=O)N3CCCC3)cc2[N+](=O)[O-])cc1` gave ZTA DNA inh -1.9, LYPLA1 counter -1.6, PREPL inhibitor 15.1, LYPLA2 counter 30.3* and LYPLA2 confirm 29.6*.
O=C(CCC(=O)N1CCN(c2ccc(Cl)c(Cl)c2)CC1)c1ccccc1 was read as ZTA DNA inh 9.0, EBNA-1 inhibitor 9.8, LYPLA1 counter 12.7, PREPL inhibitor -31.0, LYPLA2 counter 37.2* and LYPLA2 confirm 31.5*.
`Cc1ccc(NCc2nnc(SCC(N)=O)o2)c(C)c1` gave ZTA DNA inh -6.8, EBNA-1 inhibitor 8.2, LYPLA1 counter 1.6, PREPL inhibitor 1.8 and LYPLA2 counter 2.4.
C(=C\c1ccc2ccccc2n1)/c1ccccc1 was read as ZTA DNA inh -9.4, EBNA-1 inhibitor -11.1, LYPLA1 counter 2.4, PREPL inhibitor -10.7 and LYPLA2 counter -0.6.
Screening C(=C\n1nnc2ccccc21)/c1ccccn1 returned ZTA DNA inh 0.2, EBNA-1 inhibitor 2.1, LYPLA1 counter -2.8, PREPL inhibitor -8.7 and LYPLA2 counter -2.3.
